Assays:
[1] = tested on: U-2932; test: growth inhibition by drug alone (1 - RLU/untreated control) (fraction); higher = stronger inhibition; conditions: 177Lu-lilotomab satetraxetan 0 ug/ml
Outline: (§1)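 Growth inhibition was calculated from RealTime-Glo RLU against untreated no-drug wells. Values equal 1 − RLU/mean of 48 untreated no-drug wells per plate, read daily from day 3 after 1 h at 37°C. RIVA and U-2932 cells, with or without 18 h pretreatment by a radiolabelled anti-CD37 antibody conjugate (~600 MBq/mg; 0.5 µg/ml RIVA, 1 µg/ml U-2932), were washed and plated at 3,000 cells/well on compound-printed plates at 10/100 nM (RIVA) or 10/1,000 nM (U-2932).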

[2] = tested on: U-2932; test: growth inhibition by drug plus 177Lu-lilotomab satetraxetan (1 - RLU/untreated control) (fraction); higher = stronger inhibition; conditions: 177Lu-lilotomab satetraxetan 1 ug/ml
Outline: as §1

[3] = tested on: RIVA; test: as above; conditions: 177Lu-lilotomab satetraxetan 0.5 ug/ml
Outline: as §1

[4] = tested on: RIVA; test: growth inhibition by drug alone (1 - RLU/untreated control) (fraction); higher = stronger inhibition; conditions: 177Lu-lilotomab satetraxetan 0 ug/ml
Outline: as §1

Structure (SMILES)	growth inhibition by drug alone ([1]; 10 nM, time (day): 3)	growth inhibition by drug alone ([1]; 10 nM, time (day): 4)	growth inhibition by drug alone ([1]; 10 nM, time (day): 5)	growth inhibition by drug alone ([1]; 10 nM, time (day): 6)	growth inhibition by drug alone ([1]; 1000 nM, time (day): 3)	growth inhibition by drug alone ([1]; 1000 nM, time (day): 4)	growth inhibition by drug alone ([1]; 1000 nM, time (day): 5)	growth inhibition by drug alone ([1]; 1000 nM, time (day): 6)	growth inhibition by drug plus 177Lu-lilotomab satetraxetan ([2]; 10 nM, time (day): 3)	growth inhibition by drug plus 177Lu-lilotomab satetraxetan ([2]; 10 nM, time (day): 4)	growth inhibition by drug plus 177Lu-lilotomab satetraxetan ([2]; 10 nM, time (day): 5)	growth inhibition by drug plus 177Lu-lilotomab satetraxetan ([2]; 10 nM, time (day): 6)	growth inhibition by drug plus 177Lu-lilotomab satetraxetan ([2]; 1000 nM, time (day): 3)	growth inhibition by drug plus 177Lu-lilotomab satetraxetan ([2]; 1000 nM, time (day): 4)	growth inhibition by drug plus 177Lu-lilotomab satetraxetan ([2]; 1000 nM, time (day): 5)	growth inhibition by drug plus 177Lu-lilotomab satetraxetan ([2]; 1000 nM, time (day): 6)	growth inhibition by drug plus 177Lu-lilotomab satetraxetan ([3]; 10 nM, time (day): 3)	growth inhibition by drug plus 177Lu-lilotomab satetraxetan ([3]; 10 nM, time (day): 4)	growth inhibition by drug plus 177Lu-lilotomab satetraxetan ([3]; 10 nM, time (day): 5)	growth inhibition by drug plus 177Lu-lilotomab satetraxetan ([3]; 10 nM, time (day): 6)	growth inhibition by drug plus 177Lu-lilotomab satetraxetan ([3]; 100 nM, time (day): 3)	growth inhibition by drug plus 177Lu-lilotomab satetraxetan ([3]; 100 nM, time (day): 4)	growth inhibition by drug plus 177Lu-lilotomab satetraxetan ([3]; 100 nM, time (day): 5)	growth inhibition by drug plus 177Lu-lilotomab satetraxetan ([3]; 100 nM, time (day): 6)	growth inhibition by drug alone ([4]; 10 nM, time (day): 3)	growth inhibition by drug alone ([4]; 10 nM, time (day): 4)	growth inhibition by drug alone ([4]; 10 nM, time (day): 5)	growth inhibition by drug alone ([4]; 10 nM, time (day): 6)	growth inhibition by drug alone ([4]; 100 nM, time (day): 3)	growth inhibition by drug alone ([4]; 100 nM, time (day): 4)	growth inhibition by drug alone ([4]; 100 nM, time (day): 5)	growth inhibition by drug alone ([4]; 100 nM, time (day): 6)
O=C(O)c1ccc2c(c1)nc(Nc1cccc(Cl)c1)c1ccncc12 [cx-4945 (Silmitasertib)]	0.0111	-0.0226	-0.00497	0.0386	0.0436	0.0306	-0.0126	-0.0489	0.0376	0.0473	0.0445	0.189	0.0211	0.0508	0.0545	0.159	0.409	0.518	0.528	0.542	0.413	0.47	0.487	0.468								
CCOC(=O)[C@@H](C)Oc1cccc2c(=O)n(CC(=O)Nc3ccc4c(c3)OCCO4)ccc12	-0.0226	-0.00751	0.0431	0.176	-0.114	-0.0578	-0.0945	-0.15	-0.0102	0.0168	0.0306	0.145	-0.139	-0.0327	-0.0266	-0.0505	0.384	0.517	0.542	0.536	0.305	0.424	0.427	0.414								
C=CC(=O)N1CCC[C@@H](n2nc(-c3ccc(Oc4ccccc4)cc3)c3c(N)ncnc32)C1	0.341	0.519	0.583	0.634	0.502	0.623	0.729	0.832	0.46	0.56	0.568	0.6	0.639	0.723	0.791	0.845	0.764	0.828	0.848	0.853	0.872	0.9	0.919	0.934								
Nc1ncn([C@@H]2O[C@H](CO)[C@@H](O)[C@H]2O)c(=O)n1 [Azacitidine (Vidaza)]	-0.0982	-0.0929	-0.0726	-0.0507	-0.188	-0.0618	0.0181	0.17	-0.107	-0.0484	0.0134	-0.00849	-0.0673	0.0405	0.146	0.324	0.407	0.483	0.506	0.5	0.241	0.37	0.362	0.374								
C[C@]12CC[C@@H]3c4ccc(O)cc4CC[C@H]3[C@@H]1CCC2=O [Estrone]	0.0961	0.0749	0.0943	-0.00298	0.0954	0.046	0.0242	-0.126	0.0282	0.0899	0.127	0.0988	0.0277	0.0438	0.0954	0.209	0.474	0.569	0.585	0.601	0.271	0.43	0.447	0.475	-0.099	-0.0604	-0.112	-0.295	-0.445	-0.269	-0.323	-0.542
CC(=O)Nc1nc(C)c(-c2ccc(Cl)c(S(=O)(=O)NCCO)c2)s1	0.075	0.0569	0.00221	-0.159	0.302	0.29	0.248	0.307	-0.0326	0.00318	0.0521	0.103	0.423	0.467	0.424	0.489	0.348	0.493	0.527	0.549	0.317	0.471	0.448	0.434	0.0212	0.026	-0.0187	-0.271	-0.0771	-0.0663	-0.1	-0.193
CN[C@@H](C)C(=O)N[C@H]1CN(C(=O)CC(C)C)CC[C@H]2CC[C@@H](C(=O)NC(c3ccccc3)c3ccccc3)N2C1=O	0.0554	0.0151	-0.0459	-0.197	-0.059	-0.0374	-0.0798	-0.0575	-0.0234	-0.00591	0.0157	0.0545	-0.0193	0.0475	0.055	0.159	0.456	0.56	0.581	0.599	0.456	0.551	0.567	0.544								
CC1=C(/C=C/C(C)=C/C=C/C(C)=C/C(=O)Nc2ccc(O)cc2)C(C)(C)CCC1 [Fenretinide]	0.0635	0.0202	-0.0163	-0.136	0.757	0.403	0.216	0.00716	0.0221	0.0894	0.138	0.148	0.704	0.374	0.313	0.295	0.515	0.573	0.583	0.583	0.435	0.504	0.521	0.541								
COc1cc2ncnc(Nc3ccc(F)c(Cl)c3)c2cc1NC(=O)/C=C/CN1CCCCC1	-0.101	-0.0931	-0.078	0.0128	-0.222	-0.156	-0.164	-0.0283	-0.0733	-0.0275	0.0218	0.0574	-0.26	-0.16	-0.0838	0.0995	0.446	0.525	0.55	0.538	0.262	0.366	0.387	0.392								
